# Laboratory results published in PubChem BioAssay (EPA / NIEHS).
# Inconclusive results are not listed. Calls of active or inactive are those of the source. The calls were made as follows, unless noted: active = hit-call score of the fitted dose curve at least 0.9, where 1 is the maximum; inconclusive = response in the unintended direction; inactive = score below 0.9.
# Tests used:
# [1] = molecular target: rat Vasopressin 1 Receptor (V1), Avpr1a (gene 25107) (UniProt P30560); assay: NVS_GPCR_rV1: NovaScreen (NVS) G Protein-Coupled Receptor Assay for rat Vasopressin 1 Receptor (V1) (AID 2283316)
# Outline: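 Radioligand binding on rat liver membranes, 1.5 h incubation, filter-based scintillation counting. Single 25 uM screen in duplicate; chemicals meeting threshold (e.g. 30% inhibition) run in concentration-response up to 50 uM.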
# [2] = molecular target: rat Thyrotropin Releasing Hormone Receptor (TRH), Trhr (gene 25570) (UniProt Q01717); assay: NVS_GPCR_rTRH: NovaScreen (NVS) G Protein-Coupled Receptor Assay for rat Thyrotropin Releasing Hormone Receptor (TRH) (AID 2283329);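 also: hit means lower bound tracer signal versus DMSO baseline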
# Outline: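 Competitive radioligand binding on rat forebrain membrane preparations, with filtration and scintillation readout after 4 h. Primary testing in duplicate at 25 uM; actives confirmed in concentration-response. DMSO defined baseline.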
# [3] = NVS_IC_rCaBTZCHL: NovaScreen (NVS) Ion Channel Assay for Calcium Channel, Type L, Benzothiazepine Site (CaBTZCHL) (AID 2283337)
# Outline: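 Radioligand displacement at the benzothiazepine site using rat cortical membranes; bound label measured by filtration and scintillation counting 1.5 h after dosing. Single-point 25 uM in duplicate, then concentration series; DMSO baseline.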
# [4] = molecular target: rat Opioid Receptor, Non-selective Binding, Oprm1 (gene 25601) (UniProt P33535); assay: NVS_GPCR_rOpiate_NonSelective: NovaScreen (NVS) G Protein-Coupled Receptor Assay for rat Opioid Receptor, Non-selective Binding (AID 2283318)
# Outline: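 Rat forebrain membranes, cell-free radioligand binding with filter-based scintillation counting, read 1.5 h after dosing. Primary screen in duplicate at 25 uM; actives retested in concentration series. Loss of signal versus DMSO baseline scored.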
# [5] = molecular target: human Peripheral-type Benzodiazepine Receptor (PBR), TSPO (gene 706) (UniProt P30536); assay: NVS_MP_hPBR: NovaScreen (NVS) Membrane Protein Assay for human Peripheral-type Benzodiazepine Receptor (PBR) (AID 2283331);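 also: hits reduce radioligand binding relative to DMSO baseline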
# Outline: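 Radioligand displacement on human colonic cell membranes, 1 h incubation; bound radioactivity by filtration and scintillation counting. Primary screen in duplicate at 25 uM single concentration, actives followed up in concentration series; loss of binding versus DMSO.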
# [6] = molecular target: rat Peripheral-type Benzodiazepine Receptor (PBR), Tspo (gene 24230) (UniProt P16257); assay: NVS_MP_rPBR: NovaScreen (NVS) Membrane Protein Assay for rat Peripheral-type Benzodiazepine Receptor (PBR) (AID 2283335)
# Outline: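 Rat kidney membranes; radioligand binding with displacement, filter-based scintillation counting, 1 h incubation. Primary screen in duplicate at 25 uM, actives followed in concentration series; loss of binding vs DMSO.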
# [7] = molecular target: rat Glutamate, MK-801 Agonist Site (GluNMDA_MK801), Grin1 (gene 24408) (UniProt P35439); assay: NVS_LGIC_rGluNMDA_MK801_Agonist: NovaScreen (NVS) Ligand-Gated Ion Channel Assay for rat Glutamate, MK-801 Agonist Site (GluNMDA_MK801) (AID 2283340)
# Outline: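 Radioligand binding at MK-801 site in rat forebrain membranes, 1.5 h incubation, filter-based scintillation counting. Initially 25 uM in duplicate; actives then run in concentration-response up to 50 uM, fitted for gain of signal versus DMSO.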
# [8] = molecular target: human Serotonin, 5-Hydroxytryptamine Receptor 3 (5HT3), HTR3A (gene 3359) (UniProt P46098); assay: NVS_LGIC_h5HT3: NovaScreen (NVS) Ligand-Gated Ion Channel Assay for human Serotonin, 5-Hydroxytryptamine Receptor 3 (5HT3) (AID 2283325)
# Outline: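 Radioligand displacement binding to human 5-HT3 from HEK293 membranes, read by filter-based scintillation counting after 1 h. Screen at 25 uM in duplicate; chemicals passing threshold were retested in concentration-response up to 50 uM.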
# [9] = NVS_IC_rCaDHPRCh_L: NovaScreen (NVS) Ion Channel Assay for rat Calcium Channel, Type L, Dihydropyridine Site (CaDHPRCh_L) (AID 2283320)
# Outline: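 Radioligand binding to dihydropyridine site on rat cortical membranes, filter-based scintillation counting, 1 h after dosing. Screened in duplicate at 25 uM; actives rerun in concentration-response up to 50 uM. Loss of signal versus DMSO baseline.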
# [10] = molecular target: rat Glutamate, NMDA Agonist Site (GluNMDA), Grin1 (gene 24408) (UniProt P35439); assay: NVS_LGIC_rGluNMDA_Agonist: NovaScreen (NVS) Ligand-Gated Ion Channel Assay for rat Glutamate, NMDA Agonist Site (GluNMDA) (AID 2283327)
# Outline: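 Rat forebrain membranes, radioligand binding in the agonist-site protocol; 1 h after dosing; filter-based scintillation counting. Single-concentration duplicate screen at 25 uM, then concentration-response up to 50 uM for actives; gain-of-signal vs DMSO.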
# [11] = molecular target: human Constitutive Androstane Receptor (CAR), NR1I3 (gene 9970) (UniProt Q14994); assay: NVS_NR_hCAR_Agonist: NovaScreen (NVS) Nuclear Receptor Binding Assay for human Constitutive Androstane Receptor Agonism (CAR) (AID 2283328)
# Outline: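 Cell-free TR-FRET binding readout with extracted human CAR protein, read 1 h after dosing. Gain of signal fitted against DMSO baseline. Single-concentration duplicates at 25 uM, then concentration-response up to 50 uM for actives.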
# [12] = molecular target: rat Glutamate, AMPA Site (AMPA), Gria1 (gene 50592) (UniProt P19490); assay: NVS_LGIC_rAMPA: NovaScreen (NVS) Ligand-Gated Ion Channel Assay for rat Glutamate, AMPA Site (AMPA) (AID 2283324)
# Outline: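 Rat forebrain membranes; radioligand binding read 1 h after dosing by filtration and scintillation counting. Duplicate single-point screen at 25 uM, then concentration-response to 50 uM for threshold hits (e.g. 30% inhibition); loss of signal vs DMSO.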
# [13] = molecular target: rat Gamma-Aminobutyric Acid Type A Receptor, Non-Selective (GABAR-NonSelective), Gabra1 (gene 29705) (UniProt P62813); assay: NVS_LGIC_rGABAR_NonSelective: NovaScreen (NVS) Ligand-Gated Ion Channel Assay for rat Gamma-Aminobutyric Acid Type A Receptor, Non-Selective (GABAR-NonSelective) (AID 2283326)
# Outline: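 Radioligand displacement on rat whole-brain extract, 1 h, filter scintillation readout; signal loss fitted versus DMSO. Primary screen in duplicate at 25 uM; hits (e.g. ≥30% inhibition) retested in concentration-response up to 50 uM.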
# [14] = molecular target: Glutamate receptor ionotropic, kainate 1 (Rattus norvegicus) (UniProt P22756); assay: NVS_IC_rKAR: NovaScreen (NVS) Ion Channel Assay for rat Kainic Acid Receptors (KAR) (AID 2283334; active = hit-call score of the fitted dose curve at least 0.9, where 1 is the maximum; inactive = score below 0.9)
# Outline: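 Radioligand displacement binding using rat forebrain membranes, 1 h incubation, filter-based scintillation counting. Screened in duplicate at 25 uM, with actives retested in concentration-response up to 50 uM; fitted against DMSO.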
# [15] = molecular target: bovine Gamma-Aminobutyric Acid Type A Receptor BDZ, alpha 5 site (GABARa5), GABRA5 (gene 523515) (UniProt Q08E50); assay: NVS_LGIC_bGABARa5: NovaScreen (NVS) Ligand-Gated Ion Channel Assay for bovine Gamma-Aminobutyric Acid Type A Receptor BDZ, alpha 5 site (GABARa5) (AID 2283323)
# Outline: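 Radioligand competitive displacement binding on bovine hippocampal membranes, read 1 hr after dosing by filter-based scintillation counting. Primary screen at 25 uM in duplicate; actives (e.g. ≥30% inhibition) then run in concentration-response up to 50 uM.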
# [16] = molecular target: bovine Gamma-Aminobutyric Acid Type A Receptor Agonist (GABAR Agonist), GABRA1 (gene 780973) (UniProt P08219); assay: NVS_LGIC_bGABAR_Agonist: NovaScreen (NVS) Ligand-Gated Ion Channel Assay for bovine Gamma-Aminobutyric Acid Type A Receptor Agonist (GABAR Agonist) (AID 2283338)
# Outline: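 Radioligand binding to bovine cerebellar membranes in agonist format, read by filter-based scintillation counting after 1 h. Primary screen in duplicate at 25 uM, with actives followed in concentration series. Gain of signal versus DMSO.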
# Sequence of rat Glutamate, AMPA Site (AMPA), Gria1 (gene 50592) (P19490 whole entry, looked up): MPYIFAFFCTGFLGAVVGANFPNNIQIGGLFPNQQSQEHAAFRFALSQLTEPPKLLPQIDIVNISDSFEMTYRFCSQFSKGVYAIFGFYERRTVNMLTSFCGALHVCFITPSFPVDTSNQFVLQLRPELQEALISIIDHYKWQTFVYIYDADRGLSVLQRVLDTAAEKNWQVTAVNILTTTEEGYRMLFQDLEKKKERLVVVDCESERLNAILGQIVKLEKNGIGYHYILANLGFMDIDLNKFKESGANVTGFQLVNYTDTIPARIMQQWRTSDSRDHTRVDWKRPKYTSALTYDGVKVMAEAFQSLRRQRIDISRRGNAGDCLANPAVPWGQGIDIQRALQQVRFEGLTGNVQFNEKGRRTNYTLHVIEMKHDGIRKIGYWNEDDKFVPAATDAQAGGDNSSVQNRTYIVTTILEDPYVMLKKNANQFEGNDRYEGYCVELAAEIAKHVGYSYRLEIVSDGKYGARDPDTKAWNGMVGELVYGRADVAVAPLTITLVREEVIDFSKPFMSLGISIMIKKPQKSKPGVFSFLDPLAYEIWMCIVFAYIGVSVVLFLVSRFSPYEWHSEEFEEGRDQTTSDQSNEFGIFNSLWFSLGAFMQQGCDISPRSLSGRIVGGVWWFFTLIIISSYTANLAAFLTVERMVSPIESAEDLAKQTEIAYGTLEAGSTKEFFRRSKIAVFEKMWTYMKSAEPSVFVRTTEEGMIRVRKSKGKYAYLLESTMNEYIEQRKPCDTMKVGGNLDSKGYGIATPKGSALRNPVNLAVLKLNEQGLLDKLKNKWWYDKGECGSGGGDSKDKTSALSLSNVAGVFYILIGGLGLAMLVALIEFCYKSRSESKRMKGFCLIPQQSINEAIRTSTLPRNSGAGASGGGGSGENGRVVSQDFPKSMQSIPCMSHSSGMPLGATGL
# Sequence of human Serotonin, 5-Hydroxytryptamine Receptor 3 (5HT3), HTR3A (gene 3359) (P46098 whole entry, looked up): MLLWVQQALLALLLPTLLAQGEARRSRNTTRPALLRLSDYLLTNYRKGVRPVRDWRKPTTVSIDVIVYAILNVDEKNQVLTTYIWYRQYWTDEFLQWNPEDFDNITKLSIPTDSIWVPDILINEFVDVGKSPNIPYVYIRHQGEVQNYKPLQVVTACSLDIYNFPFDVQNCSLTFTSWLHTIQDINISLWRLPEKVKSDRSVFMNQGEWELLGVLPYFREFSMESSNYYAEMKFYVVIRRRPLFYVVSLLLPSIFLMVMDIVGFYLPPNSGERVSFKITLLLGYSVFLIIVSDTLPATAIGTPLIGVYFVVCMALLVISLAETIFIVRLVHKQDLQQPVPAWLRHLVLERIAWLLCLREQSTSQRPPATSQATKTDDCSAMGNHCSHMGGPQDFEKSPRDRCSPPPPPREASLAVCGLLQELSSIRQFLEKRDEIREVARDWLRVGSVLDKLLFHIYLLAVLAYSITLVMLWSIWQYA
# Sequence of human Peripheral-type Benzodiazepine Receptor (PBR), TSPO (gene 706) (P30536 whole entry, looked up): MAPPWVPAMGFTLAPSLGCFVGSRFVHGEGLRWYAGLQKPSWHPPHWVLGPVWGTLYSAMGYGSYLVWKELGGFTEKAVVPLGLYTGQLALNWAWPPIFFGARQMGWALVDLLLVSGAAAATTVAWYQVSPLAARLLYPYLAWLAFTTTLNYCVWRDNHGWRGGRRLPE
# Sequence of rat Opioid Receptor, Non-selective Binding, Oprm1 (gene 25601) (P33535 whole entry, looked up): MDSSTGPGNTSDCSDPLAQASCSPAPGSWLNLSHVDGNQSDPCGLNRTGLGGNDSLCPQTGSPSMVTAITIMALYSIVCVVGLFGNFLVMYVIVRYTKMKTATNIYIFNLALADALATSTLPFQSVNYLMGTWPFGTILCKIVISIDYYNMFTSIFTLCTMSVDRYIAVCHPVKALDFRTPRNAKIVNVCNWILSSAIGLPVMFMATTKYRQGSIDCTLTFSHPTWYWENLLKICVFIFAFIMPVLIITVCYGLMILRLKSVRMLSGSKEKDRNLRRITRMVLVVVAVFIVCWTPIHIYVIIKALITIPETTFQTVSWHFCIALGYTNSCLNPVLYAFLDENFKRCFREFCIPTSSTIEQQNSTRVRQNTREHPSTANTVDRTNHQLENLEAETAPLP
# Sequence of rat Vasopressin 1 Receptor (V1), Avpr1a (gene 25107) (P30560 whole entry, looked up): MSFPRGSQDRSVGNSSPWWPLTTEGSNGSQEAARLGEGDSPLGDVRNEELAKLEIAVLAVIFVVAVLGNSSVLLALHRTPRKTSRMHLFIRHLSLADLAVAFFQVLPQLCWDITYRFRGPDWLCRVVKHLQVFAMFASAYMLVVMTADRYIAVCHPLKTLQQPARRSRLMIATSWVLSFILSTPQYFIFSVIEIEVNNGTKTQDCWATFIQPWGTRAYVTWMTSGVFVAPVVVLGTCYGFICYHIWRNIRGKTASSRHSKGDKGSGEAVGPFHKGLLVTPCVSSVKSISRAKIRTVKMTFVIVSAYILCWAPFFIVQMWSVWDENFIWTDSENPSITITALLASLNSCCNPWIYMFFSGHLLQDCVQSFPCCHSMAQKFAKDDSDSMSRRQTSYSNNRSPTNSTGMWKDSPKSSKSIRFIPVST
# Sequence of Glutamate receptor ionotropic, kainate 1 (Rattus norvegicus) (P22756 whole entry, looked up): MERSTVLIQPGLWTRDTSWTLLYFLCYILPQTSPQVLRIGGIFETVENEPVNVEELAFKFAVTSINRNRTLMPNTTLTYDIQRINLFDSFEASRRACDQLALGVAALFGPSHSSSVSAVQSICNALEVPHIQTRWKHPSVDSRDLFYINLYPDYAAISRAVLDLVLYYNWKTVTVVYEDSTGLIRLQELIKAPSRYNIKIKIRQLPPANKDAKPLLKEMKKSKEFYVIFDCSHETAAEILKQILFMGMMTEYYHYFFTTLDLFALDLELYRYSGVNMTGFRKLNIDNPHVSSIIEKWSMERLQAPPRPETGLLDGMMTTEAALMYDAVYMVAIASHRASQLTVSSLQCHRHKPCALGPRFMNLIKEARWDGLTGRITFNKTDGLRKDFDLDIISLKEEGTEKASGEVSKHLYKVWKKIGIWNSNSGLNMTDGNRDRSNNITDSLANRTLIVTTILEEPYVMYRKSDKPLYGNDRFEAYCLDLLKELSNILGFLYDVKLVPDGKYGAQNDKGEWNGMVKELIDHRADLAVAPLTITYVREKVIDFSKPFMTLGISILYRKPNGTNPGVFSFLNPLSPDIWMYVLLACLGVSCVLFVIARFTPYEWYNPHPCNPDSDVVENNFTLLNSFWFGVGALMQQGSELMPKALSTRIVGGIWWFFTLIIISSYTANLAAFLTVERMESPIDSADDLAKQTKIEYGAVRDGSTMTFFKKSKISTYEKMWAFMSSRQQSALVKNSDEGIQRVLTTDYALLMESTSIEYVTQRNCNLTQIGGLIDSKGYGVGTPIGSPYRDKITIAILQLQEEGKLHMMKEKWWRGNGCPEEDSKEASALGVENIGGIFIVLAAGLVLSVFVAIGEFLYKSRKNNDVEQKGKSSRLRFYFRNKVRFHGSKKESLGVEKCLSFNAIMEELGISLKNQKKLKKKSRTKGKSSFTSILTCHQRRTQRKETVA
# Sequence of rat Peripheral-type Benzodiazepine Receptor (PBR), Tspo (gene 24230) (P16257 whole entry, looked up): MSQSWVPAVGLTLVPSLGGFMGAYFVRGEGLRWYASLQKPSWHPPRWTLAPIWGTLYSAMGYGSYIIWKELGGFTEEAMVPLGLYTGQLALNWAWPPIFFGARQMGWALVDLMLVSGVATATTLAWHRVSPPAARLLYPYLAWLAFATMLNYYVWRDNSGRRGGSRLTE
# Sequence of bovine Gamma-Aminobutyric Acid Type A Receptor BDZ, alpha 5 site (GABARa5), GABRA5 (gene 523515) (Q08E50 whole entry, looked up): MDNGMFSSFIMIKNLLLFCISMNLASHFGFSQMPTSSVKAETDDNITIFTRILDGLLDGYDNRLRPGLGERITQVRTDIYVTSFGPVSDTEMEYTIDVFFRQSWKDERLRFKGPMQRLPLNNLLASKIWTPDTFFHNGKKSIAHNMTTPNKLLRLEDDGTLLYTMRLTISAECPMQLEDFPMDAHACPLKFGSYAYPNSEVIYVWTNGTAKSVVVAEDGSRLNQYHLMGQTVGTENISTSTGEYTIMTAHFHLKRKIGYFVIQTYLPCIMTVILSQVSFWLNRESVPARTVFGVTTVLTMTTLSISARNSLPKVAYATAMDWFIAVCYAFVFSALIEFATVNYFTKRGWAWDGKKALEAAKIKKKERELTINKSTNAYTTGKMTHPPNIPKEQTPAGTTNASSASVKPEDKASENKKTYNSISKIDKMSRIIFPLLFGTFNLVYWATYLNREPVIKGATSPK
# Sequence of bovine Gamma-Aminobutyric Acid Type A Receptor Agonist (GABAR Agonist), GABRA1 (gene 780973) (P08219 whole entry, looked up): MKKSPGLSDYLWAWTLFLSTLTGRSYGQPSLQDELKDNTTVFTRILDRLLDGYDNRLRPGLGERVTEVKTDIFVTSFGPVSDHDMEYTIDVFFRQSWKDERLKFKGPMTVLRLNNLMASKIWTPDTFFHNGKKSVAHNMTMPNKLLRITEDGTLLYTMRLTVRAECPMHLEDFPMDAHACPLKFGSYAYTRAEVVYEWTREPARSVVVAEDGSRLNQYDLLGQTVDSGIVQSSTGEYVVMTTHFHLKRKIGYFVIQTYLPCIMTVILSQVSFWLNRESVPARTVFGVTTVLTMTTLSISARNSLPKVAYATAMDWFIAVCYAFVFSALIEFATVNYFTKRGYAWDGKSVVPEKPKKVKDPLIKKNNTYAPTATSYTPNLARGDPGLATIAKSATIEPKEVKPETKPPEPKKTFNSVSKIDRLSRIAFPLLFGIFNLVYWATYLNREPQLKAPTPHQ
# Sequence of human Constitutive Androstane Receptor (CAR), NR1I3 (gene 9970) (Q14994 whole entry, looked up): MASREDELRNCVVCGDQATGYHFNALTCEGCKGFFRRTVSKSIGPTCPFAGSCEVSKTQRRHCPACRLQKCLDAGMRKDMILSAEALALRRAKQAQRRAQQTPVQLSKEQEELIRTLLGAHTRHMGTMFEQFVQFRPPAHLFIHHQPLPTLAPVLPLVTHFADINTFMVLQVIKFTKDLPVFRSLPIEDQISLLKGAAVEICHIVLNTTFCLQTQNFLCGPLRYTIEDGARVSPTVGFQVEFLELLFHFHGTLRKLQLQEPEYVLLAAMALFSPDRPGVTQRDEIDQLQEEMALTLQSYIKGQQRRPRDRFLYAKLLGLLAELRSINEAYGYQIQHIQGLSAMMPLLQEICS
smiles,measurement,setting,value
COc1ccc(S(=O)(=O)N2C(=O)[C@@](c3ccccc3OC)(N3C[C@H](O)C[C@H]3C(=O)N(C)C)c3cc(Cl)ccc32)c(OC)c1,outcome,[1],inactive
same,AC50,[2],10.4 µM (active)
same,AC50,[3],3.53 µM (active)
CC(C)c1ccc(C(=O)N=C(N)N)cc1S(C)(=O)=O,AC50,[4],5.07 µM (active)
same,AC50,[5],12.3 µM (active)
same,outcome,[6],inactive
same,outcome,[7],inactive
NC(=O)Cn1c(=O)cc(CCN2CCN(c3nccc4sccc34)CC2)c2ccc(F)cc21,AC50,[4],1.45 µM (active)
same,AC50,[5],1.77 µM (active)
same,AC50,[6],1.6 µM (active)
NCC1(Cc2noc(=O)[nH]2)CCCCC1,outcome,[8],inactive
FC(F)(F)C(F)(F)C(F)(F)C(F)(F)C(F)(F)C(F)(F)CCI,outcome,[9],inactive
Oc1ccc2c(c1)OC[C@@H](N1CCC(O)(c3ccc(F)cc3)CC1)[C@H]2O,outcome,[4],inactive
same,outcome,[8],inactive
same,outcome,[10],inactive
same,outcome,[11],inactive
same,outcome,[3],inactive
Nc1nc(N)c2nc(CNc3ccc(C(=O)N[C@@H](CCC(=O)O)C(=O)O)cc3)cnc2n1,AC50,[9],25 µM (active)
same,AC50,[12],23.2 µM (active)
same,outcome,[13],inactive
same,outcome,[14],inactive
Cc1cccc(Nc2cc(Cl)nc(SCC(=O)O)n2)c1C,AC50,[1],2.85 µM (active)
same,AC50,[5],6.49 µM (active)
COCCOC[C@H](CC1(C(=O)NC2CCC(C(=O)O)CC2)CCCC1)C(=O)Oc1ccc2c(c1)CCC2 (some centres undefined),outcome,[4],inactive
same,outcome,[12],inactive
Cc1cc(NC(=O)C(=O)O)cc(C)c1Oc1ccc(O)c2c1CCC2,outcome,[4],inactive
same,outcome,[12],inactive
CCc1c(C(=O)NN2CCCCC2)nn(-c2ccc(Cl)cc2Cl)c1-c1ccc(Br)cc1,outcome,[9],inactive
same,outcome,[3],inactive
CCCCCCCC=O,outcome,[12],inactive
same,outcome,[14],inactive
CCCCc1ccc2c(n1)[C@@H](c1ccc(OC)cc1C[C@H](C)C(=O)O)[C@H](C(=O)O)[C@H]2c1ccc2c(c1)OCO2,AC50,[15],27.5 µM (active)
Cc1cc(=O)[nH]c(=S)[nH]1,outcome,[9],inactive
CCCCCCCCCCCCCCCC,outcome,[8],inactive
CCOc1ccc2c(c1)C(C)=CC(C)(C)N2,outcome,[12],inactive
same,outcome,[8],inactive
same,outcome,[16],inactive
O=C(N[C@@H](Cc1ccccc1)[C@@H](O)C(=O)N1C[C@@H](O)[C@@H](O)C1)c1cc2cc(Cl)ccc2[nH]1,AC50,[4],25 µM (active)
same,outcome,[3],inactive
